Test results published in PubChem BioAssay.
Activity calls are given as the source filed them.

Legend:
[1] = tested on: PRMT1 (protein arginine N-methyltransferase 1); assay: PRMT1 binders on small-molecule microarrays, primary screen, biochemical, small-molecule microarray, 635 nm fluorescence (AID 1088); settings: small-molecule microarray binding, higher = more signal;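 also: binding of Prmt1 protein to compounds spotted on small-molecule microarray slides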
[2] = yeast growth modulation, basal conditions, primary screen, YJM789 clinical isolate, OD600, 24 h (AID 1089);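 also: growth of clinical yeast isolate S. cerevisiae YJM 789 seeded 1000 cells per well; test concentration not given here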; settings: S. cerevisiae YJM789 growth, higher = more signal, called active from +8 up or from −8 down
[3] = fission yeast growth modulation, primary screen, strain 972, OD600, 24 h, no modulator (AID 1090);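 also: basal condition with compound alone and no growth modifier present; test concentration not given here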; settings: S. pombe 972 growth, higher = more signal, called active from +8 up or from −8 down
[4] = S. cerevisiae growth modulation with rapamycin, primary screen, strain BY4716, OD600, 96 h (AID 1091); settings: higher = more signal, called active from +8 up or from −8 down; also: test concentration not given here
[5] = target: Torsin-1A-interacting protein 2 (Homo sapiens) (UniProt Q8NFQ8); assay: LULL1 binders on small-molecule microarray, primary screen, cell lysate, human LULL1 lysate, 635/667 nm fluorescence (AID 1092); settings: hLULL1 lysate binding, 635 nm fluorescence, higher = more signal;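 also: probe is lysate of COS7 cells overexpressing human LULL1; score merges per-feature 667 nm fluorescence with signal-to-noise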
Torsin-1A-interacting protein 2 (Homo sapiens), sequence (Q8NFQ8 whole entry, looked up): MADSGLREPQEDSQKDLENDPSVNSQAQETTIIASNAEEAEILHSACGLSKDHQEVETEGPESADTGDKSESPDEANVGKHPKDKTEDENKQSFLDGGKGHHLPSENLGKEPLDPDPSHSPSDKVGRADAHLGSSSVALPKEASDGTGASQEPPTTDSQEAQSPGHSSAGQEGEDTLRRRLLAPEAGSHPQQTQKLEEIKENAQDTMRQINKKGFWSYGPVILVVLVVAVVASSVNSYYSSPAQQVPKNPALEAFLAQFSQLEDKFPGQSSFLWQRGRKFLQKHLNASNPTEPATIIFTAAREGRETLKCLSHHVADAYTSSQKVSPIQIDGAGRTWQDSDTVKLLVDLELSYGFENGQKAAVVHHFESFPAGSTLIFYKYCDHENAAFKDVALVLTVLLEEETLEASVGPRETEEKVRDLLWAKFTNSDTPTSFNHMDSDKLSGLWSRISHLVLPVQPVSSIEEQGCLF

[6] = E. coli growth modulation, two-sided OD650, primary screen, E. coli filamentation project, strain DRC41, 24 h (AID 1093); settings: OD650, 24 h, higher = more signal, called active from +8 up or from −8 down;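 also: MC1000 strain lacking acrAB efflux and sulA so SOS filamentation is blocked; test concentration not given here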
[7] = small-molecule microarray binders of probe aLefty2, primary screen, biochemical, biotinylated probe, 635/667 nm fluorescence (AID 1094); settings: higher = more signal;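 also: score merges spot fluorescence near 667 nm with spot signal-to-noise ratio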
[8] = tested on: Noggin (protein binding on small-molecule microarray); assay: Noggin binders on small-molecule microarray, primary screen, biochemical, 635/667 nm fluorescence (AID 1095); settings: 635 nm fluorescence, higher = more signal;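 also: score merges 667 nm feature fluorescence with signal to noise over triplicate slides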
[9] = target: Neurogenic locus notch homolog protein 3 (Homo sapiens) (UniProt Q9UM47); assay: NOTCH3 binders on small-molecule microarray, primary screen, biochemical, 635/667 nm fluorescence (AID 1096); settings: NOTCH3 binding, 635 nm fluorescence, higher = more signal
Neurogenic locus notch homolog protein 3 (Homo sapiens), sequence (Q9UM47 whole entry, looked up): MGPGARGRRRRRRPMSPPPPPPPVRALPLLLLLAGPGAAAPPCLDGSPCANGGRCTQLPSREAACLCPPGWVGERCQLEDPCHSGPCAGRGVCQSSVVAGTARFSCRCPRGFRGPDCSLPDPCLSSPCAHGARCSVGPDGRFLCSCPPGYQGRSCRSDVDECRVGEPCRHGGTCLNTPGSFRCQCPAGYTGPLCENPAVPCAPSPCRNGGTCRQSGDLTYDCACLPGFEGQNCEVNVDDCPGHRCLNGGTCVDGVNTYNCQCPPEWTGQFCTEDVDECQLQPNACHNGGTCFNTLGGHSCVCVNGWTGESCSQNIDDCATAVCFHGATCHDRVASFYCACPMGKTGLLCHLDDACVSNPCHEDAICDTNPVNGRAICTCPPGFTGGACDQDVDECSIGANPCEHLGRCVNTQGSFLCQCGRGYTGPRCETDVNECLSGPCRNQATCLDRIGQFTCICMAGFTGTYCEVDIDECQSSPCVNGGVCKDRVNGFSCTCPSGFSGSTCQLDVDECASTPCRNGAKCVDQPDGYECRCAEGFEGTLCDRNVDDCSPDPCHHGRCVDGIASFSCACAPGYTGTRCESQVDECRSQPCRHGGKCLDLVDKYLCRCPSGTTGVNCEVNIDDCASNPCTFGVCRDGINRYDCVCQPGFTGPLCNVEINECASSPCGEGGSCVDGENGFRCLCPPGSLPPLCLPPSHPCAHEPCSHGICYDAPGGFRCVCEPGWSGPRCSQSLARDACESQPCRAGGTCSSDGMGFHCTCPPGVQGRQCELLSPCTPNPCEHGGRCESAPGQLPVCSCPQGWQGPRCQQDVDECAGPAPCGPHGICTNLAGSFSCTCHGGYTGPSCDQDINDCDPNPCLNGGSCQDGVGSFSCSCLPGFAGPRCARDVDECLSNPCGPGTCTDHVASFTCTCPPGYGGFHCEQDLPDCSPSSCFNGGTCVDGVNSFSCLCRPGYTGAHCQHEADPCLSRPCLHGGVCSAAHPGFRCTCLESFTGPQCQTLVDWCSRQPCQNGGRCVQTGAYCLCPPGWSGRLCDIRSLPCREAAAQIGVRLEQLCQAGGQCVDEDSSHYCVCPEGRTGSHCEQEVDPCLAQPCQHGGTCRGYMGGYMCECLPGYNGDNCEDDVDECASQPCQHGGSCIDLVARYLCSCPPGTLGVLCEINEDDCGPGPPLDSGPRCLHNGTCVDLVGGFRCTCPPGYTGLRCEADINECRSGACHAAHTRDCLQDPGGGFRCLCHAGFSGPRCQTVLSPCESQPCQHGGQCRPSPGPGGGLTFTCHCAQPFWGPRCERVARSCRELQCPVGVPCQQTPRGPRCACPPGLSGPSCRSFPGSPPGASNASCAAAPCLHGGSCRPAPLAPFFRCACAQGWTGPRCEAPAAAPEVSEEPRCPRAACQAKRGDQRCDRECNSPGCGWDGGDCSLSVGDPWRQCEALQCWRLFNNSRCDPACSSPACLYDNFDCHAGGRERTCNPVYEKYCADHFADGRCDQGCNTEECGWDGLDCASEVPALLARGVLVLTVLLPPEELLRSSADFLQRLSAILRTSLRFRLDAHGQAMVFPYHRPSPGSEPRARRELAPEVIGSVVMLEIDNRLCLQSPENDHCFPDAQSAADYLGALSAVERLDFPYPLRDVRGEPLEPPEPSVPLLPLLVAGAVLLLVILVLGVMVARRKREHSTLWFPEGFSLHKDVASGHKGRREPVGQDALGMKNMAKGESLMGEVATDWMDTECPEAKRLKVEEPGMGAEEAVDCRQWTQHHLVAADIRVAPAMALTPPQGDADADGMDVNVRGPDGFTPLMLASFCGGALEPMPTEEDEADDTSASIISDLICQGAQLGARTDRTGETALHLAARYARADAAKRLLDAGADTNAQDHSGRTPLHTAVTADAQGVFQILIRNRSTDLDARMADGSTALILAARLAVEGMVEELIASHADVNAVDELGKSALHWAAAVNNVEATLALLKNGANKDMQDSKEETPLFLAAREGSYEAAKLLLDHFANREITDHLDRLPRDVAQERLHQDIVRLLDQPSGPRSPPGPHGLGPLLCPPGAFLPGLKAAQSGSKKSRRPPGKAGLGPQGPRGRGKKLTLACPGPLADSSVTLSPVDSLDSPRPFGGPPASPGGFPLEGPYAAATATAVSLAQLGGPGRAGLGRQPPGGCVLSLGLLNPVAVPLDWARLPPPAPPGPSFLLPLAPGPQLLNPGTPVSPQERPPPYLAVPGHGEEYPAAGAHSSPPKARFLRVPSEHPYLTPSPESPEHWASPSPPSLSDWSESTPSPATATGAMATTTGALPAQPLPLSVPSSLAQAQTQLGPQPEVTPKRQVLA

[10] = small-molecule microarray binders of probe aEGFR, primary screen, biochemical, biotinylated probe, 635/667 nm fluorescence (AID 1097); settings: higher = more signal;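 also: probe is a biotinylated anti-EGFR antibody binding compounds printed on slides; score combines fluorescence near 667 nm and signal to noise of each spot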
[11] = tested on: Plasmodium falciparum Sir2 (PF13_0152, Sir2A); assay: pfSir2 binders on small-molecule microarrays, primary screen, biochemical, small-molecule microarray, 635 nm fluorescence (AID 1098); settings: small-molecule microarray binding, fluorescence 635 nm; higher = more signal;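 also: score merges spot fluorescence intensity with its signal-to-noise ratio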
[12] = small-molecule microarray binders of probe aDKK1, primary screen, biochemical, biotinylated probe, 635/667 nm fluorescence (AID 1099); settings: higher = more signal;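 also: score merges 667nm spot fluorescence with signal to noise across triplicate slides; reference of the scale not given here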
[13] = small-molecule microarray binders of probe aCHRDL2, primary screen, biochemical, biotinylated probe, 635/667 nm fluorescence (AID 1100); settings: higher = more signal
[14] = splicing luciferase reporter signal modulators, primary screen, spliceosome inhibition project, cell-based, HEK293, splice +/- reporter (AID 1101); settings: luminescence, 24 h, higher = more signal, called active from +8 up or from −8 down;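 also: HEK293 cells carrying a splicing-competent luciferase reporter gene; test concentration not given here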
[15] = target: Fibroblast growth factor 10 (Homo sapiens) (UniProt O15520); assay: FGF10 binders on small-molecule microarrays, primary screen, biochemical, small-molecule microarray, 635 nm fluorescence (AID 1102); settings: FGF10 binding, fluorescence 635 nm, higher = more signal
Fibroblast growth factor 10 (Homo sapiens), sequence (O15520 whole entry, looked up): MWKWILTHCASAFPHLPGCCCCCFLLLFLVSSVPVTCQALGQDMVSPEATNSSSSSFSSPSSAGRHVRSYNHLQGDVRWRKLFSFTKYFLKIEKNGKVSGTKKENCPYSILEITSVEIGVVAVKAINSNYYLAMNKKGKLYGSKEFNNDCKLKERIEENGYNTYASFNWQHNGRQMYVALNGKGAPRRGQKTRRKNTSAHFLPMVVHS

[16] = tested on: glycogen synthase kinase-3 (GSK3A per assay name; protocol says GSK3B); assay: GSK3 binders on small-molecule microarrays, primary screen, biochemical, small-molecule microarray, 635 nm fluorescence, GSK3A (AID 1103); settings: small-molecule microarray binding, fluorescence 635 nm; higher = more signal; also: the record names both GSK3A and GSK3B
[17] = target: Epidermal growth factor receptor (Homo sapiens) (UniProt P00533); assay: EGFR binders on small-molecule microarrays, primary screen, biochemical, small-molecule microarray, 635 nm fluorescence (AID 1104); settings: EGFR binding, higher = more signal;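 also: score merges 667 nm emission intensity with spot signal to noise over triplicate slides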
Epidermal growth factor receptor (Homo sapiens), sequence (P00533 whole entry, looked up): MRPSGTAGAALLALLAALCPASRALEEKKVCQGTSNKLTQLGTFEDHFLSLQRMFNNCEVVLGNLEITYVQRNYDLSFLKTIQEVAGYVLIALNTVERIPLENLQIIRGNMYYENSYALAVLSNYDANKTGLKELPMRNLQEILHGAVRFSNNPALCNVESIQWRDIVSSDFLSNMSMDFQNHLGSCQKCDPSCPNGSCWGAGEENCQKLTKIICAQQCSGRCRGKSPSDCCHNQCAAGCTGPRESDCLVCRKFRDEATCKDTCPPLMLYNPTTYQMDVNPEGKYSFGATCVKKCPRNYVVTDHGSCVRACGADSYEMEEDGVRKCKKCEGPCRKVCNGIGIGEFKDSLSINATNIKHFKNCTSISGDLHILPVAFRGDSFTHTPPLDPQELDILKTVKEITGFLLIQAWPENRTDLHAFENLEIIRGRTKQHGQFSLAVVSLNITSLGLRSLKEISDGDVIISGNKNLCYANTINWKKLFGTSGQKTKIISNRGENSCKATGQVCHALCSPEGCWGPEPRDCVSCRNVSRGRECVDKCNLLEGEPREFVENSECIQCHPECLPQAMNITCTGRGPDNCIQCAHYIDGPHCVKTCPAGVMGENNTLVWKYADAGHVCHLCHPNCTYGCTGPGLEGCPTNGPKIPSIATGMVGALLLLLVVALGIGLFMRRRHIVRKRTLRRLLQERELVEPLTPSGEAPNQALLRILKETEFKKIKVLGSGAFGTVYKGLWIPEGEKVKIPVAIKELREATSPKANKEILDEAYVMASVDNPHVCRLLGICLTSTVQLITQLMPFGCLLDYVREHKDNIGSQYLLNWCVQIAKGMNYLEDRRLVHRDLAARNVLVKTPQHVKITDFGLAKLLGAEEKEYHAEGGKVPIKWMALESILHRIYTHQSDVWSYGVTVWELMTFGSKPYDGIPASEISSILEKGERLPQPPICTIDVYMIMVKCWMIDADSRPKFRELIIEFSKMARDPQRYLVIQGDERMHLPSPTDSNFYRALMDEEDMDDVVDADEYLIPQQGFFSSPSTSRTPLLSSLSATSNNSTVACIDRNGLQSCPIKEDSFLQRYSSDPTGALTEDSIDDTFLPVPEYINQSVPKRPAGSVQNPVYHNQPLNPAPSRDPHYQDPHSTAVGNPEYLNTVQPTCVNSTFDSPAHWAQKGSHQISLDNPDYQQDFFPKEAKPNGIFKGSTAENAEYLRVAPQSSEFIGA

[18] = target: Follistatin-related protein 3 (Homo sapiens) (UniProt O95633); assay: FSTL3 binders on small-molecule microarrays, primary screen, biochemical, small-molecule microarray, 635 nm fluorescence (AID 1105); settings: FSTL3 binding, higher = more signal;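 also: score merges emission near 667 nm and signal to noise per printed spot across three slides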
Follistatin-related protein 3 (Homo sapiens), sequence (O95633 whole entry, looked up): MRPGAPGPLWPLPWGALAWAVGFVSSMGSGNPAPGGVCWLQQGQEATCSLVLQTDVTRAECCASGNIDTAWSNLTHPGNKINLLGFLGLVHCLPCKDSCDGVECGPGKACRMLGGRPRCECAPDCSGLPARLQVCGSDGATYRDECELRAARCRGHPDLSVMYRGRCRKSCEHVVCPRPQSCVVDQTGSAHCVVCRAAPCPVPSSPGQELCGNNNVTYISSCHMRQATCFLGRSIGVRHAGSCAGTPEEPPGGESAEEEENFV

[19] = target: Dickkopf-related protein 1 (Homo sapiens) (UniProt O94907); assay: DKK1 binders on small-molecule microarrays, primary screen, biochemical, small-molecule microarray, 635 nm fluorescence scan (AID 1106); settings: DKK1 binding, higher = more signal;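 also: score merges emission near 667 nm with signal to noise over three replicate slides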
Dickkopf-related protein 1 (Homo sapiens), sequence (O94907 whole entry, looked up): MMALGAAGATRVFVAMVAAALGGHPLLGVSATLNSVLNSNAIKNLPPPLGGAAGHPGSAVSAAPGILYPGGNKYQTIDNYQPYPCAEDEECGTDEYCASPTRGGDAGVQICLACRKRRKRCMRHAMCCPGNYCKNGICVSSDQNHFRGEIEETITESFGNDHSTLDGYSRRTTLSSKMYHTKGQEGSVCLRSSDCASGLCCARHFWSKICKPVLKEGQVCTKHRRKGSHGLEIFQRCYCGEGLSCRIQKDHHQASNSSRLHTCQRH

[20] = tested on: Inhibin beta A chain (activin A); assay: INHBA (activin A) binders on microarrays, primary screen, biochemical, small-molecule microarray, 635 nm fluorescence scan (AID 1107); settings: small-molecule microarray binding, higher = more signal;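 also: mouse activin A protein probed at 4.33 µg/mL on printed slides; score merges bound-protein fluorescence near 667 nm with spot signal-to-noise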

Row | Compound | composite z-score [1] | z-score [2] | z-score [3] | z-score [4] | composite z-score [5] | z-score [6] | composite z-score [7] | composite z-score [8] | composite z-score [9] | composite z-score [10] | composite z-score [11] | composite z-score [12] | composite z-score [13] | z-score [14] | composite z-score [15] | composite z-score [16] | composite z-score [17] | composite z-score [18] | composite z-score [19] | composite z-score [20]
1 | COc1cc2c(cc1O)C(C1CC1)N(C)CC2 (stereo not given) | 0.153 | 0.814 (inactive) | 0.74 (inactive) | -0.531 (inactive) | 0.0629 | -0.965 (inactive) | 0.0112 | 0.0427 | -0.944 | -0.171 | 0.353 | 0.211 | 0.583 | -0.451 (inactive) | -0.382 | -1.3 | -1.17 | -0.57 | -0.896 | 0.942
2 | CCOC(=O)C[C@H]1[C@H](OC(=O)c2cc3ccccc3oc2=O)[C@@H](NC(=O)c2ccc3ccccc3n2)c2cc(OCCCO)ccc2N1C(=O)Cc1ccc(OC)cc1 | 1.45 | -0.136 (inactive) | -0.163 (inactive) | -0.617 (inactive) | 1.33 | 0.397 (inactive) | -0.0391 | 0.638 | 1.16 | 0.104 | 0.915 | -0.207 | -0.427 | -0.362 (inactive) | 1.01 | 1.06 | 0.442 | 1.2 | 0.707 | 0.288
3 | C=C(/C(=C/C[C@H](OC(C)=O)c1ccc(CO)o1)c1cnc2ccccc2c1)C(C)C | 1.54 | -0.816 (inactive) | -1.13 (inactive) | 0.171 (inactive) | 2.64 | 0.243 (inactive) | -0.044 | 1.6 | 1.02 | -0.0172 | 1.1 | -0.151 | -0.483 | 0.652 (inactive) | 1.44 | 1.21 | 0.845 | 1.58 | 0.643 | 1.52
4 | COC(=O)c1c(CC[C@@H](CO)NC(=O)N2CCC[C@H]2Cn2cc(C3(O)CCCCC3)nn2)oc(C(C)=O)c1C(=O)OC | 1.53 | 0.752 (inactive) | -0.154 (inactive) | -1.28 (inactive) | 3.4 | -0.889 (inactive) | -0.124 | 0.872 | 0.916 | -0.0097 | 1.65 | -0.152 | -0.404 | -0.503 (inactive) | 0.955 | 0.56 | 0.197 | 0.742 | 0.336 | 0.0806
5 | CCOC(=O)C[C@H]1[C@H](OC(=O)Cc2ccc3c(c2)OCO3)[C@@H](NC(=O)C2CCCCC2)c2cc(OCCCO)ccc2N1C(=O)c1ccccc1 | 1.05 | 0.193 (inactive) | -0.432 (inactive) | 0.36 (inactive) | 0.618 | 2.58 (inactive) | -0.248 | 0.0367 | 0.255 | -0.0452 | 0.0882 | -0.173 | -0.265 | -0.664 (inactive) | 0.27 | -0.0848 | 0.073 | 0.145 | 0.351 | 0.193
6 | CCCCN1CC=CC23O[C@@H]4/C=C\CCCOC(=O)C4[C@H]2C(=O)N(CCO)[C@@H]3C1=O (stereo not given in full) | -0.328 | 0.812 (inactive) | -0.0784 (inactive) | -0.0859 (inactive) | 3.01 | 2.12 (inactive) | -0.212 | -1.03 | -0.968 | -0.385 | 1.77 | -0.356 | 0.644 | -0.817 (inactive) | -1.29 | -0.782 | -1.26 | -1.38 | -1.58 | -0.677
7 | C=C[C@@H](OC)[C@H](OC(=O)Nc1ccc(OC)cc1)c1ccc(O)c(F)c1 | 0.882 | -1.48 (inactive) | -4.59 (inactive) | 0.144 (inactive) | 1.16 | 1.19 (inactive) | -0.183 | 0.638 | 0.0981 | -0.199 | 1.52 | -0.515 | -0.54 | -0.653 (inactive) | -0.076 | -0.242 | -0.459 | -0.0891 | 0.171 | 1.07
8 | CC[C@@H]1C=C(C(=O)O)[C@H](c2ccccc2)N1S(=O)(=O)c1ccc(C)cc1 | 0.598 | -1.14 (inactive) | 0.231 (inactive) | -0.12 (inactive) | 2.87 | -0.749 (inactive) | 0.262 | 0.103 | 0.981 | 0.0638 | 1.69 | 0.748 | 0.853 | 0.0795 (inactive) | 0.825 | 0.52 | -0.482 | 0.0194 | -0.294 | 0.941
9 | O[C@@H](Cc1ccccc1)[C@@H](/C=C/C1CC1)N(CC#Cc1ccccc1)Cc1ccccc1Br | -0.0917 | 0.298 (inactive) | 0.398 (inactive) | 1.43 (inactive) | 0.461 | 0.247 (inactive) | 0.0166 | -1.33 | -0.817 | -0.339 | -0.0214 | -0.107 | 1.38 | -1.39 (inactive) | -1.36 | -0.689 | -1.29 | -1.62 | -1.88 | 0.171
10 | COCCOC(=O)N1C(=O)[C@@]2(c3cc(C#CCNC(N)=O)ccc31)[C@H](C(N)=O)[C@H]1C(=O)O[C@H](c3ccccc3)[C@H](c3ccccc3)N1[C@@H]2c1ccccc1OCCO | 1.47 | 1 (inactive) | 0.346 (inactive) | 1.91 (inactive) | 2.07 | -0.658 (inactive) | 0.0389 | 0.506 | 1.08 | -0.071 | 1.16 | 0.0377 | 0.803 | 0.565 (inactive) | 1.07 | 0.782 | 0.302 | 1.31 | 0.78 | 1.11
11 | CCOC(=O)C[C@H]1[C@H](OC(=O)c2ccc(C(=O)c3ccccc3)cc2)[C@@H](NC(=O)c2ccc(-c3ccccc3)cc2)c2cc(OCCCO)ccc2N1C(=O)Cc1ccc(OC)cc1 | 0.845 | 0.233 (inactive) | 0.838 (inactive) | 0.876 (inactive) | 0.861 | 0.24 (inactive) | 0.259 | 0.601 | 0.378 | -0.0302 | 0.0732 | 0.223 | 0.777 | -0.213 (inactive) | 0.0382 | 0.0652 | -0.274 | 0.0472 | -0.537 | 0.783
